According to PubChem BioAssay AID720597 (Broad Institute, 2013):
Measured potencies and affinities stand elsewhere. Activity calls are given as the source filed them.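 The calls were made as follows: active = fitted half-maximal dose no more than twice the top valid tested dose, for compounds that lower signal; inconclusive = fit invalid, or curve flat with activity between -70 and -30; inactive = potency past limit, curve flat within ±30, or signal increasing.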

Target: NAD-dependent protein deacylase sirtuin-5, mitochondrial (Homo sapiens) (UniProt Q9NXA8)
Sequence (Q9NXA8 whole entry, looked up): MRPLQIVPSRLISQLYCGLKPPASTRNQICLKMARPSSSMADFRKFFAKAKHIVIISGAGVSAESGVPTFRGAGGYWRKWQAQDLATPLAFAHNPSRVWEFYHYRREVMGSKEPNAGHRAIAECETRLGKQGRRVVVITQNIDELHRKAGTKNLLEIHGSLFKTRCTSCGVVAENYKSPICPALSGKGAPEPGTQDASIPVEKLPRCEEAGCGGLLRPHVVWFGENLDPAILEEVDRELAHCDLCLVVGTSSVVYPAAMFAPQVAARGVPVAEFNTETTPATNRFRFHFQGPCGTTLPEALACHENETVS
Test: blockers of sirtuin-5 peptide desuccinylation – biochemical, fluorescence imaging, cherry-pick, set 6, dose response (AID 720597);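 also: lower AMC signal can also come from blocking the trypsin step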

SMILES	outcome
O=C(C[C@@H]1C[C@H]2c3cc(NC(=O)Nc4ccccc4F)ccc3O[C@H]2[C@H](CO)O1)NCC1CC1	inactive
C[C@@H]1CN([C@@H](C)CO)C(=O)c2cc(NC(=O)Cc3cn(C)c4ccccc34)ccc2O[C@@H]1CN(C)Cc1ccc(Oc2ccccc2)cc1	inactive
C[C@@H]1CN([C@@H](C)CO)C(=O)c2ccccc2-c2ccccc2CO[C@H]1CN(C)Cc1ccccc1C(F)(F)F	inactive
O=C(C[C@@H]1C[C@H]2c3cc(NC(=O)Nc4ccc(C(F)(F)F)cc4)ccc3O[C@H]2[C@H](CO)O1)NCc1ccc2c(c1)OCO2	inactive
COc1cccc(S(=O)(=O)N(C)C[C@@H]2Oc3cc(C4=CCCCC4)ccc3S(=O)(=O)N([C@@H](C)CO)C[C@H]2C)c1	inactive
COc1ccccc1-c1ccc([C@@H]2[C@@H]3CN(S(=O)(=O)c4ccc(-c5ccccc5)cc4)C[C@H]2N3)cc1	inactive
O=C(CCN1CCCCC1)N[C@@H]1CC[C@H](CC(=O)N2CCC(Cc3ccccc3)CC2)O[C@H]1CO	inactive
CC(C)C#Cc1cnc2c(c1)C(=O)N([C@@H](C)CO)C[C@H](C)[C@H](CN(C)C(=O)c1ccccc1)O2	inactive
C[C@H]1CCCCO[C@H](CN(C)Cc2ccc(C(F)(F)F)cc2)[C@@H](C)CN([C@@H](C)CO)C(=O)c2cc(NS(=O)(=O)c3ccc(Cl)cc3)ccc2O1	inactive
Cc1ccc(S(=O)(=O)Nc2ccc3c(c2)C(=O)N([C@H](C)CO)C[C@@H](C)[C@@H](CN(C)Cc2ccc(C(F)(F)F)cc2)OCCCC[C@H](C)O3)cc1	inactive
C[C@H](O)C#Cc1ccc2c(c1)O[C@H](CN(C)Cc1ccc(-c3ccccc3)cc1)[C@@H](C)CN([C@H](C)CO)S2(=O)=O	inactive
C[C@@H]1CN([C@H](C)CO)C(=O)c2c(c3ccccc3n2C)-c2ccccc2CO[C@@H]1CN(C)S(=O)(=O)c1ccc(Cl)cc1	inactive
CCCC(=O)Nc1ccc2c(c1)OC[C@@H](C)N(Cc1ccccc1)C[C@H](C)[C@H](OC)CN(C)C2=O	inactive
COc1cc2c(cc1OC)CN(C(=O)[C@@H]1[C@H]3C(=O)O[C@H](c4ccccc4)[C@H](c4ccccc4)N3[C@H](c3ccc(OCCO)cc3)[C@@]13C(=O)Nc1ccc(C#CCNC(N)=O)cc13)CC2	inactive
C[C@@H]1CN([C@@H](C)CO)S(=O)(=O)c2ccc(C3=CCCCC3)cc2O[C@@H]1CN(C)S(=O)(=O)c1ccc(F)cc1	inactive
C[C@H]1CN([C@@H](C)CO)S(=O)(=O)c2ccc(C#Cc3cccc(F)c3)cc2O[C@@H]1CN(C)S(=O)(=O)c1ccccc1F	inactive
C[C@@H]1CN([C@H](C)CO)S(=O)(=O)c2ccc(C#CC(C)(C)O)cc2O[C@@H]1CN(C)Cc1ccc(-c2ccccc2)cc1	inactive
C[C@H](CO)N1C[C@H](C)[C@@H](CN(C)Cc2ccc(Cl)c(Cl)c2)OCCCC[C@H](C)Oc2ccc(NS(=O)(=O)c3cccs3)cc2C1=O	inactive
COc1ccc(S(=O)(=O)Nc2ccc3c(c2)C(=O)N([C@H](C)CO)C[C@@H](C)[C@H](CN(C)S(=O)(=O)c2ccccc2)OCCCC[C@@H](C)O3)cc1	inactive
CN(C)C(=O)c1ccc(-c2ccc([C@H]3[C@H](CO)N4CCCCN(CCC(F)(F)F)C[C@@H]34)cc2)cc1	inactive
C[C@@H]1CN([C@@H](C)CO)C(=O)c2cccc(NC(=O)c3ccncc3)c2O[C@@H]1CN(C)S(C)(=O)=O	inactive
CCCC#Cc1ccc([C@@H]2[C@H]3CN(S(=O)(=O)Cc4ccccc4)CCCCN3[C@H]2CO)cc1	inactive
COc1ccc(S(=O)(=O)Nc2ccc3c(c2)C(=O)N([C@H](C)CO)C[C@@H](C)[C@H](CN(C)Cc2ccc(C(F)(F)F)cc2)OCCCC[C@@H](C)O3)cc1	inactive
CC(C)CC#Cc1ccc2c(c1)O[C@@H](CN(C)Cc1ccccc1F)[C@H](C)CN([C@H](C)CO)S2(=O)=O	inactive
CCN1[C@H](C(=O)NCc2ccccc2)[C@@H](CO)[C@@H]2Cn3c(ccc(-c4ccncc4)c3=O)[C@@H]21	inactive
O=S(=O)(c1ccc(F)cc1)N1CCCCN2[C@@H](CO)[C@H](c3ccc(C#CC4CCCC4)cc3)[C@@H]2C1	inactive
C[C@@H]1CCCCO[C@@H](CN(C)Cc2ccc(C(F)(F)F)cc2)[C@H](C)CN([C@H](C)CO)C(=O)c2cc(NS(=O)(=O)c3ccccc3)ccc2O1	inactive
